HT1080-NT tox – kills 2HG-producing HT-1080-NT fibrosarcoma cells; HT-1080-NT fibrosarcoma viability, CellTiter-Glo ATP luminescence, 48 h; Potency, µM (highest dose often 46.1 µM), for inactives: top-dose activity, negative = less viability, usual class: cytotoxic; 360,000 tested, 1.6% active; AID 686970;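 note: NT is the 2HG producing partner of a matched IDH1 knockdown line; 0% = DMSO-treated cells and -100% = media-only wells without cells; nearly all actives have a fitted effect of over 55% in size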
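HT-1080-NT fibrosarcoma cells (2HG-overproducing), 750 cells/well in RPMI with 5% FBS, dosed after 2 h and incubated 48 h at 37C. CellTiter-Glo luminescence normalized to DMSO and no-cell wells; concentration-response curves fitted and classed.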
HT1080 IDH1KD tx – toxicity to HT-1080 IDH1 knockdown cells (counter line). 360,000 tested, 2% active. Potency, µM (highest dose often 46.1 µM), for the others: top-dose activity, negative = toxicity, hits mostly cytotoxic. HT-1080 IDH1 knockdown viability, ATP luminescence, 48 h;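 note: 0% = DMSO wells and -100% = cell-free medium wells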
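CellTiter-Glo luminescence after 48 h compound exposure at 37 degrees C of IDH1-knockdown HT-1080 cells in 5% FBS RPMI. %Activity scaled between DMSO wells and cell-free media wells, with curves fitted and assigned curve classes.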
SW480 rerep – inducers of DNA re-replication in SW480 colon cancer cells; SW480 DNA re-replication, Hoechst DNA content imaging, 48 h; Potency, µM (highest dose often 46.1 µM), for inactives: at the top dose re-replication activation, usual class: activators; 340,000 tested, 1.8% active; AID 624297; note: % of control where 0% means no effect; nearly all actives have a fitted effect of over 55% in size
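DNA re-replication was detected as more nuclei of elevated Hoechst intensity after 48 hr exposure to compound (23 nL pinned per well of 250 cells).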
KB-3-1 cytotox – KB-3-1 parental cell cytotoxicity; KB-3-1 viability, CellTiter-Glo ATP luminescence, 72 h; Potency, µM (highest dose often 46.1 µM), actives largely listed as cytotoxic; 400,000 tested, 1.4% active; AID 1347075; note: % is set by controls: 0 for no effect and ±100 for the full control effect; nearly all actives have a fitted effect of over 60% in size
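KB-3-1 parental drug-naive adenocarcinoma cells in DMEM/10% FBS, incubated 72 h at 37 C with pin-transferred compounds across a concentration series. Viability by CellTiter-Glo luminescence; concentration-response curves fitted after normalization.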
KB-V1 MDR tox – KB-V1 MDR subline cytotoxicity; KB-V1 MDR cells viability, CellTiter-Glo, 72 h; AID 1347076; 400,000 tested, 3.4% active; Potency, µM (doses to about 46.1 µM), most hits filed as cytotoxic; note: % is set by controls: 0 for no effect and ±100 for the full control effect; nearly all actives have a fitted effect of over 60% in size
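In this primary screen, KB-V1 cells overexpressing P-gp are incubated with library compounds (lowest to highest concentration) for 72 h at 37 degrees C before a luminescent ATP viability read.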
MCF10A rerep – DNA re-replication induction in MCF 10a cells; MCF 10A DNA re-replication, Hoechst nuclear intensity, 48 h; Potency, µM (series often up to 46.1 µM), without a hit: at the top dose activity, positive = re-replication, actives largely listed as activators; 350,000 tested, 2.9% active; AID 624296; note: % of control where 0% means no effect; nearly all actives have a fitted effect of over 50% in size
* = called active by the depositor; i = inactive; u = inconclusive; x = no result given; ! = a repeat was not active; [ ] = remark or other dose. This is a sample that favours compounds with a hit; in the whole collection about 7.9% have one here. Calls come from the whole dose curve; as a rule, active = well fitted curve in the direction sought with a large enough effect; inconclusive = small, poorly fitted or top-dose-only effect, or another doubt; inactive = no such curve, though single readings can be large; an effect the other way counts as inactive or inconclusive. Potency is the fitted concentration of half-maximal effect.

SMILES | HT1080-NT tox | HT1080 IDH1KD tx | SW480 rerep | KB-3-1 cytotox | KB-V1 MDR tox | MCF10A rerep
c1ccc(-c2nc3ccccn3c2NC2CCCC2)nc1 | u | u | 19% | i | i | 23%
COc1ccc(-c2cc(C(C)=O)c(C)n2CCC(=O)Nc2ccc(C(F)(F)F)cc2)cc1 | x | x | x | u | i | x
CC(=O)N1CCc2c(sc3c2c(=O)n(CCc2ccccc2)c(=O)n3Cc2ccc(Cl)cc2)C1 | x | x | x | 21µM* | u | x
c1ccc(CN2CCN(CCOCCOc3ccc4c(c3)CCC4)CC2)cc1 | 16µM* | u | u | u | u | u
COc1cc(C#Cc2c(-c3ccccc3)n(C)c3ccccc23)cc(OC)c1 | -5% | 0% | 13% | i | i | u
COCCNC(=O)C1CCCN(Cc2ccc(C#N)cc2)CC1 (stereo unspecified) | 11% | 18% | x | i | i | x
Cc1nn(-c2ccccc2)c2sc(C(=O)N(CC(=O)NC(C)(C)C)Cc3ccco3)cc12 | u | u | 1% | u | u | 18µM*
CCOC(=O)c1c(NC(=O)C(=O)N/N=C/c2ccccc2OC)sc2c1CCCCC2 | -2% | 1% | -1% | u | i | 14%
CCOC(=O)[C@]12CCC=C1N(Cc1ccc(Cl)cc1Cl)C(=O)[C@H](CC(=O)NCc1cccs1)C2 | u | u | x | i | u | x
O=C(O)CN(CCN(CC(=O)O)CC(=O)O)CCN(CC(=O)O)CC(=O)O | x | x | 24µM*! | x | x | -8%[0.169 µM]
CCCn1c(O)c(N=NC(=O)c2cccnc2)c2cc(Br)ccc21 | 18µM* | -22% | u | i | u | u
CN(C)c1cc[n+](CC(=O)c2ccc(Br)cc2)cc1 | -13% | -1% | 9% | i | i | 15%
COC(=O)c1cc2c(ccn2-c2ccc(F)cc2)n1C(C)C | 3% | 4% | 18% | i | i | u
COc1ccc(C2C(C(=O)Nc3ccccc3)=C(C)Nc3nc(-c4ccccc4)nn32)cc1OC (stereo unspecified) | x | x | x | i | i | x
CC(C)C[C@@H](CN)NC(=O)c1nc[nH]c1C(=O)N[C@@H](C)C(=O)CNC[C@H](C)NC(=O)c1nc[nH]c1C(=O)N[C@@H](C)C(=O)O | 10% | 13% | -5% | i | i | -1%
Cc1c(C(=O)N2CCN(CCc3ccccc3)CC2)oc2ccccc12 | 1% | -7% | 1% | i | 13µM* | u
CCCCN1C(=O)C(CC(=O)NC2CC2)CC(C(=O)N(CC)CC)=C1C (stereo unspecified) | 2% | 0% | x | i | u | x
CC(C)c1cc(C(C)C)c(S(=O)(=O)NNC(=O)c2ccncc2)c(C(C)C)c1 | 18% | 21% | -129% | i | 15µM* | 0%
N#CN=CN1CC=C(c2ccc(Cl)cc2)CC1 | 3% | 6% | x | 9.2µM* | 2.3µM* | x
COc1cc(NC(=O)c2cccc(C)c2)ccc1NC(=O)c1cc2ccccc2o1 | -5% | -14% | 15% | i | i | 2.6µM*
Cc1cccc(-c2nc(CN3CCCC(C(=O)NC4CCC(C)CC4)C3)c(C)o2)c1 (stereo unspecified) | -26% | -25% | u | i | 21µM* | u
Fc1ccc(C2c3cccn3CCN2C(=S)Nc2cccc(Br)c2)cc1 (stereo unspecified) | u | u | -1% | u | u | 23µM*
C1=C(CCNc2ncnc3c2[nH]c2ccccc23)CCCC1 | 26µM* | 26µM* | 10% | 5.2µM* | u | u
CC(=O)Nc1cccc(OCCCOc2cccc([N+](=O)[O-])c2)c1 | 3% | 15% | u | i | 9.2µM* | 8%
Cc1nn2c(N3CCN(CCO)CC3)c3c(nc2c1-c1ccccc1)CCCC3 | 18µM* | u | u | i | i | 12%
SMILES | HT1080-NT tox | HT1080 IDH1KD tx | SW480 rerep | KB-3-1 cytotox | KB-V1 MDR tox | MCF10A rerep
COC(=O)c1c(N)n(-c2ccc(OC)c(Cl)c2)c2nc3ccccc3nc12 | x | x | x | i | i | x
CCOC(=O)c1cnc2ccc(OC(F)(F)F)cc2c1Nc1ccccc1C(=O)O | x | x | x | i | i | x
Cc1cc(NC(=O)CN2C(=O)NC(C)(c3ccc(Cl)cc3Cl)C2=O)no1 (stereo unspecified) | -21% | -17% | -7% | i | i | 1%
Cc1ccc(SCC(=O)Nc2nccs2)cc1 | 2% | 11% | -1% | i | i | -2%
COc1ccc(/C(O)=C/c2nc3ccccc3n(-c3ccccc3)c2=O)cc1 | 24% | 22% | u | i | i | 8.2µM*
COCCCN(C(=O)CSCc1c(C)noc1C)c1c(N)n(Cc2ccccc2)c(=O)[nH]c1=O | -1% | 9% | 0% | i | u | 0%
CCOC(=O)c1c(C)[nH]c(C(=O)OCC(=O)NCc2ccc(OC)c(OC)c2)c1C | -29% | u | 19% | u | 21µM* | 23%
CC(C)(C)c1cc(C(=O)NNc2cc(C(F)(F)F)ccc2Cl)n(Cc2ccccc2)n1 | u | u | 5% | u | u | 21µM*
O=C(Nc1ccccc1)c1nn(-c2ccccc2)c(=O)cc1C(F)(F)F | 11% | 17% | -5% | i | i | -1%
Cc1cccc(C)c1NC(=O)CN | u | 10% | 18µM* | i | u | -8%
COc1cccc(N2CCN(C(=O)c3ccc(Cn4c(=O)[nH]c5cc(OC)c(OC)cc5c4=O)cc3)CC2)c1 | x | x | x | i | i | x
CCC(=O)Nc1cc(OC)c(NC(=S)Nc2ccccc2CC)cc1OC | 2% | 1% | x | i | i | x
Cn1c(-c2ccc(C=O)s2)nc2c3ccccc3c3ccccc3c21 | -4% | -10% | u | u | u | 10µM*
CCCSc1nnc2[nH]c(=O)cc(N)n12 | 9% | 15% | 1% | i | u | 3%
O=C1CC(O)(c2ccccc2)C(c2ccccc2)=C1c1ccccc1 (stereo unspecified) | u | -23% | -2%[9.22 µM] | u | 18µM* | 17%
O=C(NCc1ccco1)c1cc([N+](=O)[O-])ccc1N1CCCCC1 | -6% | -7% | 3% | i | i | u
COc1ccccc1-c1nc(CNC(=O)Nc2ccccc2)c(C)o1 | x | x | x | i | i | x
O=C(c1ccc(S(=O)(=O)N2CCOCC2)cc1)N1CCN(C2=NS(=O)(=O)c3ccccc32)CC1 | 6% | 14% | -4% | i | i | 0%

Bioassay records as filed in PubChem BioAssay.
